Sampled rows, rich in hits. Any-hit rate of the full collection: about 6.9%.
BAZ2B block = inhibitors of human BAZ2B bromodomain. Q9UIF8. 4.4% of 360,000 active. AlphaScreen BAZ2B-H3K14Ac peptide displacement. Potency, µM (doses to about 114 µM), without a hit: top-dose activity change, negative = inhibition, usual class: inhibitors; further: on the % scale 0 is the no-effect control and ±100 the full control effect; nearly all actives have a fitted effect of over 60% in size
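Inhibition is scored as reduced AlphaScreen emission. The BAZ2B/b-H3(5-23)K14Ac complex (50 nM each) in PBS pH 7.4, 0.01% Tween-20 meets compound (up to 110 uM) for 30 min at RT before bead addition.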
JMJD2A Tudor inh = JMJD2A Tudor domain (human) inhibition; AlphaScreen JMJD2A-Tudor / H3K4me3 peptide binding; Potency, µM (doses to about 114 µM), inactives show at the top dose activity change, negative = inhibition, usual class: inhibitors; 4.4% of 390,000 active; O75164; further: on the % scale 0 is the no-effect control and ±100 the full control effect; nearly all actives have a fitted effect of over 50% in size
L3MBTL1 inh = L3MBTL1 (human) inhibition. Q9Y468. AlphaScreen L3MBTL1–H3K9me1 peptide binding. Potency, µM (titrated, usually from 57.1 µM), for inactives: top-dose activity, negative = inhibition, hits mostly inhibitors. 0.66% of 230,000 active; further: on the % scale 0 is the no-effect control and ±100 the full control effect; nearly all actives have a fitted effect of over 60% in size
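AlphaScreen assay: L3MBTL1 (50 nM final) was preincubated 30 min at room temperature with biotinylated H3(1-15)K9me1 peptide (75 nM final), then 30 min with library compounds; streptavidin donor and nickel chelate acceptor beads (10 ug/mL final) added, 30 min dark.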
HP1b chromo inh = blocks HP1-beta chromodomain binding to methylated histone tails | AlphaScreen HP1-beta / biotin-H3K9me3 peptide binding | Potency, µM (top dose mostly 114 µM), for the others: at the highest dose activity change, negative = inhibition, hits mostly inhibitors | 0.56% of 390,000 active | AID 540317; further: nearly all actives have a fitted effect of over 70% in size
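HP1-beta protein (50 nM final) preincubated 30 min at room temperature with biotinylated H3(1-18)K9me3 peptide (50 nM) in PBS pH 7.4, 0.01% Tween-20, then compound added for 30 min. AlphaScreen streptavidin donor/nickel chelate acceptor beads (10 ug/mL final), 30 min dark, luminescence read.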
VDR inhibitor = inhibitors of human vitamin D receptor | AID 504847 | VDR-SRC2-3 peptide fluorescence polarization, 2 h | P11473 | Potency, µM, inactives show max response, negative = inhibition, hits mostly inhibitors | 0.93% of 400,000 active; further: on the % scale 0 is the no-effect control and ±100 the full control effect
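Measured by FP: displacement of SRC2-3 coactivator peptide from VDR by library compounds, following a two-hour ambient incubation.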
PLK1 PBD inh = inhibitors of human PLK1 polo-box domain binding. Potency, µM, inactives show max response, negative = inhibition, usual class: inhibitors. AID 720504. P53350. Plk1 PBD binding of FITC phosphopeptide, fluorescence polarization. 2.8% of 360,000 active; further: series mostly up to about 57 µM; on the % scale 0 is the no-effect control and ±100 the full control effect; nearly all actives have a fitted effect of over 65% in size
Numbers without * were called inactive; ? = inconclusive; / = no result given; [ ] = another dose, or the depositor's remark. The call rests on the fitted dose curve; in most records, active means well fitted curve in the direction sought with a large enough effect; inconclusive means small, poorly fitted or top-dose-only effect, or another doubt; inactive means no such curve, though single readings can be large; an effect the other way counts as inactive or inconclusive. Potency means the concentration at half of the fitted maximal effect.

SMILES | BAZ2B block | JMJD2A Tudor inh | L3MBTL1 inh | HP1b chromo inh | VDR inhibitor | PLK1 PBD inh
Nc1nnc(-c2ccncc2)s1 | 1% | -12% | 5% | 18% | -4% | -4%
Cc1ccc(NC(=O)C2CCCN(S(=O)(=O)c3c(C)n[nH]c3C)C2)cc1C (centres undefined) | / | 7% | / | 41% | -6% | /
Cc1ccc2c(=O)cc(C(=O)Nc3sc4c(c3C(=O)NCC3CCCO3)CCCC4)oc2c1C (centres undefined) | 1% | -23% | / | 18% | 9% | /
CCCCCCC(=O)N(O)C1CC(=O)N(c2ccc(Cl)cc2)C1=O (centres undefined) | -19% | 32µM* | -1% | 40µM* | ? | ?
COc1ccc(S(=O)(=O)N(C(=O)C(C)C)c2ccc3oc(=O)sc3c2)cc1 | ? | -21% | / | 48% | 79µM* | -23%
COc1ccc(C(=O)NNC2=NC(C)(C)Cc3ccccc32)cc1 | -3% | -11% | 7% | 21% | -3% | -11%
COc1ccc(C(=S)N2CCOCC2)cc1OC(=O)c1ccccc1Cl | -29% | ? | / | ? | -21% | 19µM*
O=C1C=C(NCc2ccco2)CC(c2ccc(Cl)cc2)C1 (centres undefined) | -1% | -23% | 3%[11.4 µM] | 2% | 10% | -10%
Cc1ccc2c(c1)NC(=O)C(CC(=O)NCc1ccc(F)cc1)O2 (centres undefined) | -25% | -2% | / | 31% | 1% | -15%
CCCNC(=O)CC(NS(=O)(=O)c1ccc(OC)cc1)c1ccco1 (centres undefined) | 5% | -2% | / | 48% | -6% | -6%
CCCCc1nnc(SCc2cc(=O)c3cc(F)ccc3[nH]2)n1C | 2% | -18% | / | 22%[57 µM] | 16% | /
Cc1nc2ccccn2c1-c1csc(NCc2ccco2)n1 | 50µM* | -34%[57.1 µM] | -14%[11.4 µM] | 2% | -5% | -17%
CN1C/C(=C/c2ccc(B(O)O)cc2)C(=O)/C(=C/c2ccc(B(O)O)cc2)C1 | / | / | / | / | 4.5µM* | /
COc1ccc(NC(=O)CSc2nc(O)cc(=O)[nH]2)c(OC)c1 | -29% | -14%[11.4 µM] | / | 17% | ? | 24µM*
CCCC(c1nnnn1Cc1cccs1)N1CCN(c2ccc(OC)cc2)CC1 (centres undefined) | 45µM* | ? | -20% | ? | 8% | -3%
CC(=O)N(CC1CCCO1)c1nnc(-c2ccccn2)s1 (centres undefined) | 50µM* | -27% | -1% | 41% | -3% | -5%
Cc1cc2nc(C)n(CCCNC(=O)Nc3cccc4ccccc34)c2cc1C | -11% | 50µM* | / | 4% | 6% | -2%
COC(=O)c1ccc(CO/N=C/c2cccc([N+](=O)[O-])c2)cc1 | 2% | -12% | / | 3% | 2% | -1%
COC(=O)N/N=C/c1cccs1 | 4% | -8% | 3% | 29% | 11% | -5%
CS(=O)(=O)c1ccc(Cn2c3c(c4cc(F)cc(F)c42)CCC[C@H]3CC(=O)O)cc1 | / | / | / | / | 25µM* | /
COc1ccc(OCc2ccc(-c3nc(C#N)c(N4CCN(C)CC4)o3)o2)cc1 | 32µM* | 56µM* | / | ? | 0% | /
CN(N)c1nc2ccccc2nc1C(F)(F)F | -11% | -20%[11.4 µM] | / | -5% | -25% | 21µM*
COc1cccc(/C=N/n2c(C3CCCCC3)n[nH]c2=S)c1 | -34% | 32µM* | / | -8% | 9% | 21µM*
CC(/C=N/NC(=O)c1cc(-c2ccc(C)o2)[nH]n1)=C\c1ccccc1 | 10% | -18% | -1% | 39% | -4% | -19%
COc1ccc(N2CCN(c3nc4c(c(=O)n(C)c(=O)n4C)n3Cc3ccccc3)CC2)cc1 | 45µM* | 56µM* | / | ? | 2% | -6%
SMILES | BAZ2B block | JMJD2A Tudor inh | L3MBTL1 inh | HP1b chromo inh | VDR inhibitor | PLK1 PBD inh
O=C(NC1CCN(Cc2cccc([N+](=O)[O-])c2)CC1)c1ccccc1 | -18% | -9% | / | 24% | 23% | -5%
CCC1Nc2ncnc(N3CCc4ccccc4C3)c2N(Cc2ccc(Br)cc2)C1=O (centres undefined) | / | / | / | / | / | 1%
CCOc1cc(-c2ccc3c(c2)OCO3)cc(=[O+]CC)c2c(C)oc(C)c12 | / | 56µM* | / | ? | ? | /
CCCCN(C=O)c1c(CC)nc2ccc(C(=O)NCCCN3CCCC3=O)cn12 | / | / | / | / | / | -2%
O=C(NNc1ccccc1)c1ccc(Cl)c(Cl)c1 | / | -7% | / | 39% | ? | -4%
CSc1nc2cc(Cl)ccc2s1 | 14% | 8% | 7% | 40% | 10% | -12%
C=CCn1c(COc2cccc3ccc(C)nc23)nnc1SCC(=O)O | 2% | 28µM* | / | 33% | -21% | -4%
COc1cccc(Cn2c(=O)c(-c3ccccc3)nc3cnc(N(C)C)nc32)c1 | / | / | / | / | 10% | /
CC(C)NC(=O)C(=O)NNC(=O)CCc1ccccc1 | -39% | 14µM* | -4% | 20% | 3% | -2%
O=C(Nc1ncn[nH]1)c1cccc(F)c1 | 50µM* | ? | -3% | / | -6% | 3%
FC(F)(F)c1ccccc1-c1ccc2ncnc(NCCN3CCOCC3)c2c1 | / | / | / | / | -18% | /
Cc1ccc(CC2CC(=O)N(CCc3ccccc3)C2=O)cc1 (centres undefined) | 14% | 16% | 14% | 65% | 20% | -8%
CC(C)(C)OC(=O)N1CCC[C@H]1C(=O)NCc1ccc(Cl)cc1Cl | -3% | 45µM* | 22% | -5% | ? | 27µM*
CCn1c(SCC(=O)NC2CC2)nc2ccccc21 | / | / | / | / | / | -6%
CC(C(=O)Nc1ccc(C(N)=O)cc1)N1C(=O)c2ccccc2S1(=O)=O (centres undefined) | -9% | -13% | 3% | 8% | -11% | -4%
N#Cc1nc(-c2ccc(OCc3ccccc3)cc2)oc1NCCCn1ccnc1 | 18µM* | 28µM* | ? | 45µM* | -2% | 1%
CCNc1ncc2nc(-c3cccs3)c(=O)n(Cc3cccc(OC)c3)c2n1 | / | / | / | / | -14% | /
COc1ccccc1CNN | ? | 40µM* | / | -2% | ? | ?
Cc1ccc2[nH]c(C)c(/C=N/Nc3nc4ccccc4s3)c2c1 | ? | 45µM* | -15% | -25% | -8% | 0%
CCc1nccn1CCC(=O)NC1CCCc2c1cnn2-c1ccc(F)cc1F (centres undefined) | -5% | -20% | / | 30% | -4% | -7%
C/C(N[C@@H]1CSCC1O)=C1/C(=O)CC2[C@@H]1C2(C)C (some centres undefined) | / | / | / | / | -4% | /

Screening data from PubChem.
